In PubChem BioAssay AID624101 (Broad Institute, 2012):
Out of some 70,000 compounds screened, about 120 (0.17%) were called active. This is one part of a sample in which actives are shown more often than they occur. A number with no mark means an inactive call. No stated cut-off is given here; in the data, active means inhibition above about 34%; inconclusive means no clear call, values can overlap the other calls; inactive means below about 11%.

Biological target: Isocitrate dehydrogenase [NADP] cytoplasmic (Homo sapiens) (UniProt O75874)
Assay: PubChem AID 624101;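 further: 0% = DMSO and 100% = no enzyme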
Settings: IDH1 R132H reductase, diaphorase/resazurin fluorescence, 60 min; at 10 µM; hits give high values

Chain of Isocitrate dehydrogenase [NADP] cytoplasmic (Homo sapiens) (O75874 whole entry R132H): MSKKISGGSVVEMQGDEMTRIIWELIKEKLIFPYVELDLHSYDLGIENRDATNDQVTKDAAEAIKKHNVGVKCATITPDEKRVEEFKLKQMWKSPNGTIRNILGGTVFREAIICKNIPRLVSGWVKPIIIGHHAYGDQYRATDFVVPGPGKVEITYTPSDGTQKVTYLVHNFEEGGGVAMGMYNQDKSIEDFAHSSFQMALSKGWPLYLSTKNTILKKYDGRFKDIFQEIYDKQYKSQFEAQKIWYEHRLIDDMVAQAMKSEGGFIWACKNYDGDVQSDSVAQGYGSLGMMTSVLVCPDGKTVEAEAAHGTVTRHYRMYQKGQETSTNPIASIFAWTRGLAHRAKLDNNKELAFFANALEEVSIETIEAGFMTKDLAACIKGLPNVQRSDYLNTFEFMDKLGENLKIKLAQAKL

Row | SMILES | inhibition
1 | O=C(Nc1ccc(C(F)(F)F)cc1)N[C@@H]1CC[C@H](CCNC(=O)c2ccccc2F)O[C@H]1CO | 0.069%
2 | CO[C@@H]1CN(C)C(=O)c2ccc(NC(=O)C3CCCCC3)cc2OC[C@@H](C)N(Cc2nccs2)C[C@@H]1C | 0.03%
3 | C[C@@H]1CN([C@H](C)CO)S(=O)(=O)c2ccc(-c3ccncc3)cc2O[C@@H]1CN(C)C(=O)CN(C)C | 0.556%
4 | COc1ccccc1CNC(=O)C[C@H]1C[C@@H]2c3cc(NC(=O)c4ccc5c(c4)OCO5)ccc3O[C@@H]2[C@H](CO)O1 | -0.69%
5 | CO[C@H]1CN(C)C(=O)c2ccc(NC(=O)Nc3ccc4c(c3)OCO4)cc2OC[C@H](C)NC[C@H]1C | -0.152%
6 | CCCC(=O)Nc1ccc2c(c1)OC[C@H](C)N(S(=O)(=O)c1cn(C)cn1)C[C@@H](C)[C@H](OC)CN(C)C2=O | -0.504%
7 | CC(C)NC(=O)N[C@H]1CC[C@H](CC(=O)NC2Cc3ccccc3C2)O[C@H]1CO | 0.112%
8 | Cc1noc(C)c1NC(=O)N(C)C[C@H]1Oc2ccc(NS(=O)(=O)c3ccc(Cl)cc3)cc2CC(=O)N([C@H](C)CO)C[C@@H]1C | 0.108%
9 | O=C(C[C@H]1CC[C@H](NC(=O)C2CCC2)[C@@H](CO)O1)Nc1nccs1 | 0.192%
10 | COc1ccc(C(=O)Nc2ccc3c(c2)C(=O)N(C)C[C@@H](OC)[C@H](C)CN(C(C)=O)[C@@H](C)CO3)cc1 | 0.119%
11 | C[C@@H]1CN([C@@H](C)CO)S(=O)(=O)c2ccc(C#CCC3CCCC3)cc2O[C@H]1CN(C)Cc1ccc(C(=O)O)cc1 | 0.74%
12 | Cc1ccc(S(=O)(=O)NCC[C@H]2CC[C@H](NC(=O)c3ccccn3)[C@@H](CO)O2)cc1 | -0.44%
13 | COc1cccc(C(=O)Nc2ccc3c(c2)OC[C@H](C)NC[C@H](C)[C@H](OC)CN(C)C3=O)c1 | -0.351%
14 | COc1ccccc1S(=O)(=O)N[C@@H]1C=C[C@H](CC(=O)N2CCN(C)CC2)O[C@@H]1CO | 0.0315%
15 | O=C(N[C@@H]1CC[C@H](CCn2cc(C3CC3)nn2)O[C@H]1CO)c1cccnc1 | 0.0945%
16 | COCCNC(=O)C[C@H]1C[C@H]2c3cc(NS(C)(=O)=O)ccc3O[C@H]2[C@H](CO)O1 | -0.133%
17 | C/C=C/c1ccc2c(c1)O[C@@H](CN(C)C(=O)Cc1ccccc1)[C@H](C)CN([C@@H](C)CO)S2(=O)=O | 0.0005%
18 | O=C(N[C@H]1C=C[C@@H](CC(=O)N2CCCCC2)O[C@@H]1CO)c1ccc2c(c1)OCO2 | -0.0205%
19 | COCc1cn(CC[C@H]2CC[C@@H](NC(=O)Nc3ccc(OC)cc3)[C@@H](CO)O2)nn1 | 0.176%
20 | C[C@@H]1CCCCO[C@@H](CN(C)C(=O)Nc2ccc(C(F)(F)F)cc2)[C@H](C)CN([C@H](C)CO)C(=O)c2cc(NC(=O)C3CCCCC3)ccc2O1 | 1.02%
21 | CO[C@@H]1CN(C)C(=O)c2cc(NS(C)(=O)=O)ccc2OC[C@@H](C)N(C(=O)C2CCC2)C[C@@H]1C | -0.303%
22 | CN(C)C(=O)C[C@@H]1C=C[C@H](NC(=O)Nc2cccc(F)c2)[C@H](CO)O1 | 0.0155%

Row | SMILES | inhibition
23 | CCC(=O)Nc1ccc2c(c1)C(=O)N(C)C[C@H](OC)[C@H](C)CN(C(=O)c1ccccc1F)[C@@H](C)CO2 | -0.083%
24 | CO[C@@H]1CN(C)C(=O)c2cc(NC(=O)C3CC3)ccc2OC[C@@H](C)N(C(=O)c2ccncc2)C[C@H]1C | 0.284%
25 | C[C@@H]1CN([C@H](C)CO)C(=O)c2cc(C#CC3CC3)cnc2O[C@@H]1CN(C)Cc1cccc(C(=O)O)c1 | -0.167%
26 | CO[C@H]1CN(C)C(=O)c2cc(NC(=O)c3ccccc3)ccc2OC[C@H](C)NC[C@H]1C | 0.304%
27 | CO[C@@H]1CN(C)C(=O)c2cc(NC(C)=O)ccc2OC[C@H](C)N(Cc2ccccc2F)C[C@@H]1C | -0.198%
28 | Cc1ccc(S(=O)(=O)N[C@H]2CC[C@H](CC(=O)NCc3ccccc3F)O[C@@H]2CO)cc1 | -0.113%
29 | COc1cccc(CNC(=O)c2cc3c(c(-c4cccc(-c5ccc(C#N)cc5)c4)n2)[C@@H](CCO)N([S@](=O)C(C)(C)C)C3)c1 | 0.432%
30 | C[C@@H]1CN([C@H](C)CO)C(=O)c2cc(-c3ccccc3)cnc2O[C@H]1CN(C)C(=O)Nc1ccccc1 | -0.031%
31 | CO[C@H]1CN(C)C(=O)c2cc(NS(C)(=O)=O)ccc2OC[C@H](C)N(C(=O)C2CCCC2)C[C@H]1C | 0.272%
32 | COCc1cn(CC[C@H]2CC[C@H](NC(=O)c3ccncc3)[C@H](CO)O2)nn1 | 0.111%
33 | O=C(C[C@H]1CC[C@@H](NC(=O)c2ccccc2)[C@@H](CO)O1)NCc1ccncn1 | -0.091%
34 | CO[C@H]1CN(C)C(=O)c2ccc(NC(=O)c3ccc4c(c3)OCO4)cc2OC[C@@H](C)NC[C@@H]1C | 0.0335%
35 | O=C(C[C@H]1C[C@H]2c3cc(NS(=O)(=O)c4ccc(F)cc4)ccc3O[C@H]2[C@H](CO)O1)NCc1cc(F)ccc1F | -0.236%
36 | O=C(C[C@@H]1C[C@@H]2c3cc(NS(=O)(=O)c4ccc(F)cc4)ccc3O[C@@H]2[C@H](CO)O1)N1CCCCC1 | 0.296%
37 | O=C(C[C@H]1C[C@@H]2c3cc(NC(=O)c4cccnc4)ccc3O[C@@H]2[C@H](CO)O1)NCc1ccccn1 | -0.419%
38 | CO[C@H]1CN(C)C(=O)c2cc(NC(=O)C3CC3)ccc2OC[C@@H](C)NC[C@H]1C | -0.162%
39 | CN(C)C(=O)C[C@@H]1C[C@@H]2c3cc(NC(=O)c4ccc5c(c4)OCO5)ccc3O[C@@H]2[C@H](CO)O1 | -0.927%
40 | CO[C@H]1CN(C)C(=O)c2cc(NS(=O)(=O)c3ccccc3)ccc2OC[C@H](C)N(C(=O)NC(C)C)C[C@@H]1C | 0.066%
41 | CO[C@H]1CN(C)C(=O)c2ccc(NS(=O)(=O)c3cn(C)cn3)cc2OC[C@H](C)N(C)C[C@H]1C | -0.0025%
42 | Cc1ccc(-c2cc(C(F)(F)F)n3nc(C(=O)NCCN4CCOCC4)c(Cl)c3n2)cc1 | -0.63%
43 | CO[C@H]1CN(C)C(=O)c2ccc(NC(=O)c3cc(C)on3)cc2OC[C@H](C)N(C)C[C@H]1C | 0.444%
44 | O=C(Cc1ccncc1)NCC[C@H]1CC[C@H](NC(=O)C2CC2)[C@H](CO)O1 | 0.014%

Row | SMILES | inhibition
45 | C[C@@H]1CN([C@@H](C)CO)S(=O)(=O)c2ccc(C#Cc3ccccc3)cc2O[C@@H]1CN(C)C(=O)C1CC1 | -0.265%
46 | O=C(C[C@@H]1CC[C@@H](NC(=O)C2CCOCC2)[C@H](CO)O1)Nc1ccc(-c2ccccc2)cc1 | 0.222%
47 | C/C=C/c1ccc2c(c1)O[C@H](CN(C)C(=O)Cc1cccnc1)[C@@H](C)CN([C@H](C)CO)S2(=O)=O | 9.7%
48 | Cc1ccc(S(=O)(=O)N[C@H]2C=C[C@@H](CC(=O)NCCc3ccncc3)O[C@@H]2CO)cc1 | -0.308%
49 | COc1ccccc1-c1cn(CC[C@H]2CC[C@@H](NC(=O)CCN3CCCCC3)[C@@H](CO)O2)nn1 | -0.639%
50 | CCC(=O)N(C)C[C@@H]1Oc2cc(C#CC(C)(C)O)ccc2S(=O)(=O)N([C@@H](C)CO)C[C@@H]1C | -1.91%
51 | O=C(C[C@H]1C=C[C@@H](NC(=O)Nc2cc(F)ccc2F)[C@@H](CO)O1)NCc1ccc2c(c1)OCO2 | -0.0695%
52 | O=C(O)C[C@@H]1C[C@@H]2c3cc(NC(=O)NC4CCCC4)ccc3O[C@@H]2[C@H](CO)O1 | -0.0525%
53 | O=C(Nc1ccc2c(c1)OCO2)N[C@@H]1CC[C@H](CC(=O)N2CCN(c3ccccc3)CC2)O[C@@H]1CO | -0.0065%
54 | C[C@@H](NC(=O)C[C@@H]1C=C[C@@H](NC(=O)CN2CCOCC2)[C@H](CO)O1)c1ccccc1 | 0.081%
55 | CC(C)CC#Cc1ccc2c(c1)O[C@@H](CN(C)C(=O)c1ccccn1)[C@@H](C)CN([C@H](C)CO)S2(=O)=O | -2.87%
56 | CS(=O)(=O)Nc1ccc2c(c1)[C@H]1C[C@H](CC(=O)NC3CCCC3)O[C@@H](CO)[C@H]1O2 | -0.18%
57 | CN(C)C(=O)C[C@@H]1CC[C@@H](NS(=O)(=O)c2ccccc2)[C@H](CO)O1 | -0.243%
58 | O=C(NCCCn1ccnc1)c1cnn2c(C(F)(F)F)cc(-c3ccccc3)nc12 | 42.5% (active)
59 | CCC(=O)Nc1ccc2c(c1)OC[C@@H](C)N(CC1CC1)C[C@H](C)[C@H](OC)CN(C)C2=O | 0.102%
60 | CO[C@@H]1CN(C)C(=O)c2cc(NC(=O)C3CC3)ccc2OC[C@H](C)N(C(=O)CN2CCOCC2)C[C@@H]1C | 0.377%
61 | CO[C@@H]1CN(C)C(=O)c2cc(NC(C)=O)ccc2OC[C@H](C)N(Cc2ccccn2)C[C@H]1C | 0.0735%
62 | Cc1ccc(-c2ccc3c(c2)O[C@@H](CN(C)C(=O)CC2CC2)[C@@H](C)CN([C@@H](C)CO)S3(=O)=O)cc1 | -0.129%
63 | CO[C@H]1CN(C)C(=O)c2ccc(NC(=O)NC(C)C)cc2OC[C@H](C)N(Cc2cncnc2)C[C@@H]1C | 0.214%
64 | CO[C@H]1CN(C)C(=O)c2ccc(NC(=O)c3nc4ccccc4s3)cc2OC[C@@H](C)N(Cc2cncnc2)C[C@H]1C | -1.03%
65 | C[C@@H]1CN([C@H](C)CO)S(=O)(=O)c2ccc(C3=CCCC3)cc2O[C@H]1CN(C)C(=O)c1ccccc1 | 1.4%
